Experimental data from PubChem BioAssay (Tox21).
“And” between values parts separate entries of the source, which are not always exact repeats. Equal entries are not always repeated. Results filed as inconclusive are left out. Where a call stands in place of a potency, no number is given. More than one record can exist for a structure, and the calls need not agree. The source made the active and inactive calls. Unless noted, the call rests on the fitted dose curve; in most records, active means well fitted curve in the direction sought with a large enough effect in the repeat runs; inconclusive means weak or mixed curves; inactive means no such curve, though single readings can be large; an effect the other way counts as inactive or inconclusive.

Key:
[1] = qHTS RealTime-Glo MT Cell Viability Assay in HEK293 cells - 0 hour (AID 1224880); further: top concentration of the series differs between compounds; nearly all actives have a fitted effect of over 45% in size
Method in brief: (§1)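 Viable HEK293 cells reduce a cell-permeant prosubstrate; the product diffuses out and is consumed by NanoLuc in the medium to give light. Compounds went in after a 5 h incubation and plates were read over the treatment course.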

[2] = A CellTox Green Cytotoxicity Assay to monitor cytotoxicity in HEK293 cells - 32 hour (AID 1224881); further: nearly all actives have a fitted effect of over 40% in size
Method in brief: (§2)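 Fluorescence intensity, read at 0, 8, 16, 24, 32 and 40 h of compound treatment, reflected dye binding to DNA of dead HEK293 cells; compounds (23 nL, DMSO) were added 5 h after plating cells with reagent.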

[3] = A CellTox Green Cytotoxicity Assay to monitor cytotoxicity in HepG2 cells - 32 hour (AID 1224883); further: nearly all actives have a fitted effect of over 50% in size
Method in brief: (§3)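 Using 1536-well format, dye-containing HepG2 suspension was seeded, allowed 5 h at 37 C/5% CO2, dosed by pintool with compounds, positive and negative controls, and imaged for fluorescence across 40 h.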

[4] = A CellTox Green Cytotoxicity Assay to monitor cytotoxicity in HEK293 cells - 8 hour (AID 1224884); further: nearly all actives have a fitted effect of over 35% in size
Method in brief: as §2

[5] = qHTS RealTime-Glo MT Cell Viability Assay in HepG2 cells - 16 hour (AID 1224885); further: nearly all actives have a fitted effect of over 50% in size
Method in brief: (§4)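 HepG2 suspension premixed with RealTime-Glo reagents is plated at 600 cells per well and left 5 h at 37 C/5% CO2. Compounds in DMSO then go in, and bioluminescence reflecting viable cell number is recorded over 40 h.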

[6] = qHTS RealTime-Glo MT Cell Viability Assay in HEK293 cells - 24 hour (AID 1224886); further: nearly all actives have a fitted effect of over 50% in size; further: potency means the concentration at half of the fitted maximal effect
Method in brief: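 Reads taken at 0, 8, 16, 24, 32 and 40 h from the same wells. HEK293 cells (600/well) carried RealTime-Glo reagents from seeding, with compound added after a 5 h settle at 37 C.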

[7] = qHTS RealTime-Glo MT Cell Viability Assay in HEK293 cells - 8 hour (AID 1224887); further: nearly all actives have a fitted effect of over 50% in size; further: potency means the concentration at half of the fitted maximal effect
Method in brief: as §1

[8] = A CellTox Green Cytotoxicity Assay to monitor cytotoxicity in HEK293 cells - 16 hour (AID 1224888); further: nearly all actives have a fitted effect of over 35% in size
Method in brief: as §2

[9] = qHTS RealTime-Glo MT Cell Viability Assay in HepG2 cells - 0 hour (AID 1224889); further: nearly all actives have a fitted effect of over 50% in size
Method in brief: as §4

[10] = A CellTox Green Cytotoxicity Assay to monitor cytotoxicity in HepG2 cells - 8 hour (AID 1224890); further: nearly all actives have a fitted effect of over 45% in size
Method in brief: as §3

[11] = qHTS assay to identify small molecule antagonists of the estrogen receptor alpha (ER-alpha) signaling pathway using the BG1 cell line in the presence of 0.1 nM 17-beta-estradiol - cell viability counter screen (AID 1259241); further: nearly all actives have a fitted effect of over 40% in size; further: potency means the concentration at half of the fitted maximal effect
Method in brief: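 VM7Luc4E2 cells (endogenous full-length ER-alpha, 4xERE-luciferase), cultured 5 days in charcoal-stripped serum, exposed to compounds with 0.1 nM 17beta-estradiol (final) for 22 hr at 37C. Viability read in same wells as live-cell protease fluorescence after 30 min.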

[12] = qHTS assay to identify small molecule antagonists of the androgen receptor (AR) signaling pathway using the MDA cell line in the presence of 0.5 nM R1881 - cell viability counter screen (AID 1259242); further: nearly all actives have a fitted effect of over 45% in size
Method in brief: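 Viability of MDA-kb2 cells was multiplexed with the luciferase AR readout; after 16 hr with compounds and R1881 at 0.5 nM final, CellTiter-Fluor fluorescence was recorded.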

[13] = molecular target: Estrogen receptor (Homo sapiens) (UniProt P03372); test: qHTS assay to identify small molecule antagonists of the estrogen receptor alpha (ER-alpha) signaling pathway using the BG1 cell line in the presence of 0.1 nM 17-beta-estradiol (AID 1259244); further: nearly all actives have a fitted effect of over 50% in size; further: potency means the concentration at half of the fitted maximal effect
Estrogen receptor (Homo sapiens), sequence (P03372 whole entry, looked up): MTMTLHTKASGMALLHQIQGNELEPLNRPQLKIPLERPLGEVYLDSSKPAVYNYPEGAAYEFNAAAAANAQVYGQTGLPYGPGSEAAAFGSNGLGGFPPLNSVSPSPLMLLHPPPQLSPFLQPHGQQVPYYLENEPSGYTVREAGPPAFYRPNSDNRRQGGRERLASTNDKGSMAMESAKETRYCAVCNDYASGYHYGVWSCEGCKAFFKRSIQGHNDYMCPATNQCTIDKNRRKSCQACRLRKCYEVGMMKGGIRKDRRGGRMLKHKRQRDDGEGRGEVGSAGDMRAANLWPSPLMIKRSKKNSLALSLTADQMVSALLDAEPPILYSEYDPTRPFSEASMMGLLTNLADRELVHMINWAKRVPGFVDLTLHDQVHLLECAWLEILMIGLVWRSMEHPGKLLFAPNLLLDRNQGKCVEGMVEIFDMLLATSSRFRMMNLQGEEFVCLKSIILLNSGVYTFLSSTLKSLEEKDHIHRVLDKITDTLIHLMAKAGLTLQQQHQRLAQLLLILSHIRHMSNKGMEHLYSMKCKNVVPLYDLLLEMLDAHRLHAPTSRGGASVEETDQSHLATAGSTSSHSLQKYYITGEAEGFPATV
Method in brief: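 Estradiol at 0.1 nM (final) stimulates the endogenous ER-alpha of VM7Luc4E2 cells carrying an ERE-driven luciferase; compounds are co-incubated 22 h at 37C and luciferase output quantified by luminescence.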

[14] = qHTS assay to identify small molecule phospholipidosis (PLD) inducers (AID 1259344; active means well fitted curve in the direction sought with a large enough effect; an effect the other way counts as inactive or inconclusive)
Method in brief: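 HepG2 cells, 900/well, treated with compound plus LipidTOX Red for 24 h at 37 C; amiodarone positive and DMSO negative controls. Fixed with paraformaldehyde/Hoechst, then high-content imaging scored LipidTOX pit count and integrated intensity per well and per cell.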

[15] = qHTS assay to identify small molecule HDAC inhibitors (AID 1259364); further: potency means the concentration at half of the fitted maximal effect;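 further: wild-type HCT-116 cells with endogenous class I/II HDAC activity; nearly all actives have a fitted effect of over 45% in size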
Method in brief: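 Read-out: luminescence of HDAC-Glo I/II reagent, 30 min RT, reflecting class I/II deacetylase activity in whole HCT-116 cells pre-exposed 2 h to DMSO-dissolved compounds.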

[16] = qHTS assay to identify small molecule HDAC inhibitors - cell viability counter screen (AID 1259365)
Method in brief: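 Wild-type HCT-116 cells, 1,500/well, cultured overnight, then compound-treated 2 h at 37 C. Viability measured as ATP luminescence with CellTiter-Glo after 30 min at room temperature.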

[17] = qHTS assay to identify small molecule antagonists of the sonic hedgehog signaling (Shh) pathway - cell viability counter screen (AID 1259367); further: nearly all actives have a fitted effect of over 55% in size; further: potency means the concentration at half of the fitted maximal effect
Method in brief: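 NIH/3T3-derived Gli1-Luc reporter cells, 2,000/well, plated 4 hr before compound addition, then stimulated with conditioned medium for 24 hr at 37C. Viability measured in the same wells by CellTiter-Fluor fluorescence, reagent added at 23 hr for 1 hr.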

[18] = A CellTox Green Cytotoxicity Assay to monitor cytotoxicity in HepG2 cells - 0 hour (AID 1224882); further: nearly all actives have a fitted effect of over 35% in size
Method in brief: as §3

[19] = molecular target: Androgen receptor (Homo sapiens) (UniProt P10275); test: qHTS assay to identify small molecule antagonists of the androgen receptor (AR) signaling pathway using the MDA cell line in the presence of 0.5 nM R1881 (AID 1259243); further: nearly all actives have a fitted effect of over 50% in size
Androgen receptor (Homo sapiens), sequence (P10275 whole entry, looked up): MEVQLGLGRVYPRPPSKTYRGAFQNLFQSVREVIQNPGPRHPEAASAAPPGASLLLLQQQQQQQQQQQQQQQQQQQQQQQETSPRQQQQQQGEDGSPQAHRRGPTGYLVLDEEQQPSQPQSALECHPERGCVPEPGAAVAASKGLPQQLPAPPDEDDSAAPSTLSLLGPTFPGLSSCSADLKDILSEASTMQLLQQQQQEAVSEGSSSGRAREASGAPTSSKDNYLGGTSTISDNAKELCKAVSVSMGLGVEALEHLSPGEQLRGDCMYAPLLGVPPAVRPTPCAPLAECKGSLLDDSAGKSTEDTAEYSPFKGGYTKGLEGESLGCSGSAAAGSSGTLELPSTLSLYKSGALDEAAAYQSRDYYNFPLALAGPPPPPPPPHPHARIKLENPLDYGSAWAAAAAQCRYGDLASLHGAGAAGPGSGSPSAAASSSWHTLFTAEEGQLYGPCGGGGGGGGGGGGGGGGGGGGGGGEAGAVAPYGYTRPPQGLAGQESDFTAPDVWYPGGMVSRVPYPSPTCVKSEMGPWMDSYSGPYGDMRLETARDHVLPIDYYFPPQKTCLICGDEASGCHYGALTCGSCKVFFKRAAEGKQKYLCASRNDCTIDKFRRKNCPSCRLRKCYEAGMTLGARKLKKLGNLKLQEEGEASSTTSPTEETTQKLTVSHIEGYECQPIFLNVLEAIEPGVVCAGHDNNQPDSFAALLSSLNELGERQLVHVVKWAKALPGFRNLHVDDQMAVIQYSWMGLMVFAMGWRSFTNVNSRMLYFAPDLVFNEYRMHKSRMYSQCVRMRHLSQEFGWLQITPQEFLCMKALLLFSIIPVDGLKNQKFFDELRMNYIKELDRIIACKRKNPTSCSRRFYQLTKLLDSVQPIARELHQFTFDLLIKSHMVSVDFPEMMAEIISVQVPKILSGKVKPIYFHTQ
Method in brief: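 Reporter cells cultured without CO2 receive test chemicals, then 0.5 nM R1881 final; after 16 hr at 37C, ONE-Glo is added and light output recorded.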

[20] = qHTS assay to identify small molecule agonists of the sonic hedgehog signaling (Shh) pathway - cell viability counter screen (AID 1259366); further: nearly all actives have a fitted effect of over 50% in size; further: potency means the concentration at half of the fitted maximal effect
Method in brief: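 NIH/3T3-derived Gli1-Luc reporter cells, 2,000 per well, received compound after 4 h and were treated about 23 h at 37C. Viability measured in the same wells by CellTiter-Fluor fluorescence after 1 h.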

Structure (SMILES) | Potency [1] | Potency [2] | Potency [3] | Potency [4] | Potency [5] | Potency [6] | Potency [7] | Potency [8] | Potency [9] | Potency [10] | Potency [11] | Potency [12] | Potency [13] | outcome [14] | Potency [15] | outcome [16] | Potency [17] | Potency [18] | outcome [19] | Potency [20]
CC(=O)Nc1ccc(C(=O)O)cc1 | inactive | inactive | inactive | inactive | inactive | inactive | inactive | inactive | inactive | inactive | inactive | inactive | inactive | inactive | inactive | inactive | inactive |  |  | 
CCCCCCCCCC(=O)O | inactive |  | inactive | inactive | inactive | inactive | inactive | inactive | inactive | inactive | inactive | inactive |  | inactive | inactive | inactive | inactive | inactive | inactive | 
CCCCCC/C=C/CCCCCCCC(=O)O | inactive | inactive | inactive | inactive | inactive | inactive | inactive | inactive |  | inactive | inactive |  | inactive |  | inactive | inactive |  |  |  | inactive
c1ccc2ccccc2c1 | inactive | inactive | inactive | inactive | inactive | inactive | inactive | inactive | inactive | inactive | inactive | inactive | inactive | inactive | inactive | inactive | inactive |  |  | 
O=C1N=C(O)CN1/N=C/c1ccc(-c2ccc([N+](=O)[O-])cc2)o1 | inactive | inactive |  | inactive | inactive | inactive | inactive | inactive | inactive | inactive |  |  |  | inactive | inactive | inactive |  | inactive |  | 
CCc1ccc(O)cc1 | inactive | inactive |  | inactive | inactive | inactive | inactive | inactive | inactive | inactive | inactive | inactive |  |  | inactive | inactive |  |  | inactive | inactive
CC1COc2ccccc2N1C(=O)C(Cl)Cl (stereo not drawn) | inactive | inactive |  | inactive | inactive | inactive | inactive | inactive | inactive | inactive | inactive |  |  |  | inactive | inactive |  | inactive |  | inactive
O=C(c1cc(O)c(O)c(O)c1)c1ccc(O)c(O)c1O | inactive | inactive |  | inactive | inactive | inactive | inactive | inactive | inactive | inactive |  |  | inactive |  | inactive | inactive | 54.5 µM (active) | inactive |  | 
Cc1ccc(C)c(C)c1 | inactive |  | inactive | inactive | inactive | inactive | inactive | inactive | inactive | inactive | inactive | inactive | inactive |  | inactive | inactive | inactive | inactive | inactive | inactive
CC1CC(OC(=O)c2ccccc2O)CC(C)(C)C1 (stereo not drawn) | inactive | inactive | inactive | inactive | inactive | inactive | inactive | inactive |  | inactive | inactive |  |  | inactive | inactive | inactive | 60.5 µM (active) and inactive |  |  | 
Cc1ccc(C(=O)O)o1 | inactive | inactive | inactive | inactive | inactive | inactive | inactive | inactive | inactive | inactive | inactive | inactive |  |  | inactive | inactive | inactive |  |  | inactive
Nc1nc2ncc(CNc3ccc(C(=O)N[C@@H](CCC(=O)O)C(=O)O)cc3)nc2c(=O)[nH]1 | inactive | inactive |  | inactive | inactive | inactive | inactive | inactive |  | inactive | inactive | inactive |  | inactive | inactive | inactive | inactive | inactive | inactive | 
Oc1c(Cl)cc(Cl)c(Cl)c1Cl | inactive | inactive |  | inactive | inactive |  |  | inactive |  | inactive | inactive | inactive | 47.5 µM (active) and 61.1 µM (active) |  | inactive | inactive | inactive | inactive |  | 
O=S(=O)(O)CCS | inactive | inactive | inactive | inactive | inactive | inactive | inactive | inactive | inactive | inactive | inactive |  | inactive | inactive | inactive | inactive |  |  |  | inactive
Oc1ccc2ccccc2c1N=Nc1ccccc1 | inactive | inactive | inactive | inactive | inactive | inactive |  | inactive | inactive | inactive | 30.6 µM (active) |  | inactive |  | 21.7 µM (active) and 15.4 µM (active) | inactive |  |  |  | 34.3 µM (active)
O=Nc1ccc(O)cc1 | inactive | inactive |  | inactive | inactive | inactive | 24 µM (active) and inactive | inactive |  | inactive | inactive |  | inactive |  | inactive | inactive | inactive | inactive | inactive | inactive
CC#C[C@]1(O)CC[C@H]2[C@@H]3CCC4=CC(=O)CCC4=C3[C@@H](c3ccc(N(C)C)cc3)C[C@@]21C | inactive | inactive |  | inactive | inactive | 49 µM (active) | 43.6 µM (active) | inactive |  | inactive | inactive | inactive |  | inactive | inactive | inactive |  | inactive |  | 
